# PubChem BioAssay (Tox21)
# Records with an inconclusive call do not appear. Entries that show only a call come without a potency. Activity calls are given as the source filed them. The call rests on the fitted dose curve; in most records, active means well fitted activation curve with a large enough effect in the repeat runs; inconclusive means weak or mixed curves; inactive means flat fitted curve, though single readings scatter.
# Experiment: A CellTox Green Cytotoxicity Assay to monitor cytotoxicity in HepG2 cells - 24 hour (AID 1224878); further: nearly all actives have a fitted effect of over 45% in size
# Conditions: CellTox Green fluorescence; series mostly up to 76.8 µM
# Outline: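 First, HepG2 cells (600/well) mixed with reagent were plated; second, after 5 h at 37 C they received compounds via pintool; third, fluorescence was measured at 0 h through 40 h at 8 h intervals.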
row,Structure (SMILES),Potency
1,COc1nc(N)nc2nc[nH]c12,inactive
2,OC1OCCOC1O (stereo not drawn),inactive
3,CCCCCCC1(C)CCC(=O)O1 (stereo not drawn),inactive
4,C#CCN[C@@H]1CCc2ccccc21,inactive
5,CC(=O)OC1CCCCC1C(C)(C)C (stereo not drawn),inactive
6,CCOc1cccc(N)c1,inactive
7,CC1(C)Oc2ccc(C#N)cc2[C@@H](N2CCCC2=O)[C@@H]1O,inactive
8,COc1ccc(CCO)cc1,inactive
9,C/C(CC(C)C)=N\O,inactive
10,[O-][n+]1cccc(/C(Cl)=N/OC[C@@H](O)CN2CCCCC2)c1,inactive
11,CC(=O)OCC(=O)Nc1cc(C#N)cc(NC(=O)COC(C)=O)c1Cl,inactive
12,CNCCS(=O)(=O)O,inactive
13,CCC(=O)CC,inactive
14,CC(=O)O[C@@H]1CC2CCC1(C)C2(C)C (stereo partly drawn),inactive
15,NCc1ccc(S(N)(=O)=O)cc1,inactive
16,Cn1c(=O)c2[nH]c(Br)nc2n(C)c1=O,inactive
17,CCC[C@@H]1C[C@@H](C(=O)N[C@@H]([C@H]2O[C@H](SC)[C@H](O)[C@@H](O)[C@H]2O)[C@@H](C)O)N(C)C1,inactive
18,O=Cc1cc2ccccc2o1,inactive
19,Cc1c(N)cccc1Cl,inactive
20,Cc1ccccc1C(N)=O,inactive
21,O=C(Cn1ccnc1[N+](=O)[O-])NCc1ccccc1,inactive
22,CC(C)=CCC/C(C)=C/COC=O,inactive
23,COC(=O)c1ccccc1C(=O)O,inactive
24,CCO,inactive
25,CC(C)OC(=O)CCC(=O)OC(C)C,inactive
26,CCOc1ccccc1OCC1CNCCO1 (stereo not drawn),inactive
27,CCCCCCCCCCCCCCC(=O)NC(CO)CCCCCCCCCCCCCC (stereo not drawn),inactive
28,O=C(CCCCC(=O)Nc1c(I)cc(I)c(C(=O)O)c1I)Nc1c(I)cc(I)c(C(=O)O)c1I,inactive
